Records with an inconclusive call do not appear. Activity calls are given as the source filed them. Unless noted, the call rests on the fitted dose curve; in most records, active means well fitted curve in the direction sought with a large enough effect in the repeat runs; inconclusive means weak or mixed curves; inactive means no such curve, though single readings can be large; an effect the other way counts as inactive or inconclusive.
How the values were obtained:
[1] = qHTS assay to identify aromatase inhibitors - cell viability counter screen (AID 743084);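 further: cells stimulated with testosterone during compound exposure; nearly all actives have a fitted effect of over 55% in size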
[2] = molecular target: Aryl hydrocarbon receptor (Homo sapiens) (UniProt P35869); assay: qHTS assay to identify small molecule that activate the aryl hydrocarbon receptor (AhR) signaling pathway (AID 743085); further: nearly all actives have a fitted effect of over 15% in size; further: potency means the concentration at half of the fitted maximal effect;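 on activation: HG2L7.5c1 human HepG2 liver cells with stably integrated DRE-driven firefly reporter; series mostly up to about 70 µM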
Summary of the method: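 HepG2 cells (HG2L7.5c1) stably carrying a firefly luciferase reporter driven by 20 dioxin responsive elements were exposed to compound for 24 h at 37C after a 5 h settling period; luminescence rise (ONE-Glo) indicated activation.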

[3] = qHTS assay to identify small molecule that activate the aryl hydrocarbon receptor (AhR) signaling pathway - cell viability counter screen (AID 743086);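 further: HepG2 liver cells carrying the AhR DRE luciferase reporter; series mostly up to about 70 µM; nearly all actives have a fitted effect of over 45% in size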
Summary of the method: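 HepG2-AhR-luc (HG2L7.5c1) cells, 4000/well, treated 24 h at 37 C with compound; viability measured as CellTiter-Fluor fluorescence after 30 min in the same wells as the luciferase read.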

[4] = molecular target: Peroxisome proliferator-activated receptor gamma (Homo sapiens) (UniProt P37231); assay: qHTS assay to identify small molecule agonists of the peroxisome proliferator-activated receptor gamma (PPARg) signaling pathway (AID 743094; active means well fitted activation curve with a large enough effect in the signal ratio in the repeat runs, not every such curve was filed as active; the % refers to the signal ratio)
Summary of the method: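 HEK293H PPARg-bla cells, 5 h settle at 37C/5% CO2; compound (DMSO) 17 h, 37C; B/G FRET substrate 1 h RT; fluorescence intensity read-out. qHTS format.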

[5] = qHTS assay to identify small molecule antagonists of the peroxisome proliferator-activated receptor gamma (PPARg) signaling pathway - cell viability counter screen (AID 743194); further: nearly all actives have a fitted effect of over 55% in size
Summary of the method: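 Cytotoxicity counter screen in PPARg-bla HEK293H cells, same wells as reporter assay. Compounds plus 50 nM rosiglitazone (final) for 17 h at 37 C, then viability read by CellTiter-Glo luminescence.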

[6] = qHTS assay for small molecule agonists of the antioxidant response element (ARE) signaling pathway (AID 743202; active means well fitted activation curve with a large enough effect in the signal ratio in the repeat runs, not every such curve was filed as active; the % refers to the signal ratio; further: potency means the concentration at half of the fitted maximal effect)
Summary of the method: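 HepG2 ARE-bla reporter line, 2,000 cells/well; 5 h preincubation 37 C/5% CO2; compound (DMSO) 16 h 37 C; B/G FRET substrate 2 h RT; fluorescence intensity.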

[7] = qHTS assay for small molecule agonists of the antioxidant response element (ARE) signaling pathway - cell viability counter screen (AID 743203; calls by dose curve; further: nearly all actives have a fitted effect of over 55% in size)
Summary of the method: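 Luminescence read-out (CellTiter-Glo, 30 min at room temperature) measured cell viability in the same wells as the ARE beta-lactamase reporter. HepG2 ARE-bla cells were treated with compounds for 16 hrs at 37C/5% CO2.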

[8] = qHTS assay for small molecule activators of the heat shock response signaling pathway - cell viability counter screen (AID 743209); further: nearly all actives have a fitted effect of over 50% in size; further: potency means the concentration at half of the fitted maximal effect
Summary of the method: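 HSE-bla HeLa; 1500 cells/well; overnight 37 C, 5% CO2; compound 5 h 37 C; LiveBLAzer B/G substrate 2.5 h RT; CellTiter-Glo 30 min RT; luminescence.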

[9] = qHTS assay for small molecule activators of the heat shock response signaling pathway (AID 743210; active means well fitted activation curve with a large enough effect in the signal ratio in the repeat runs, with a control signal flat, not every such curve was filed as active; the % refers to the signal ratio;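 further: HeLa cells with beta-lactamase reporter driven by heat shock elements; series mostly up to about 63 µM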)
Summary of the method: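 Beta-lactamase reporter read-out: FRET substrate fluorescence after 2.5 h at RT, following 5 h compound treatment at 37 C of HeLa cells carrying HSE-driven bla reporter; quantitative HTS format.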

[10] = qHTS assay to identify small molecule agonists of the peroxisome proliferator-activated receptor delta (PPARd) signaling pathway - cell viability counter screen (AID 743211); further: nearly all actives have a fitted effect of over 55% in size
Summary of the method: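 PPARd-bla HEK293H cells (UAS-beta-lactamase reporter) were treated with compounds for 17 h at 37 C. Viability was then read in the same wells by CellTiter-Glo luminescence after 30 min at room temperature.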

[11] = molecular target: Peroxisome proliferator-activated receptor delta (Homo sapiens) (UniProt Q03181); assay: qHTS assay to identify small molecule agonists of the peroxisome proliferator-activated receptor delta (PPARd) signaling pathway (AID 743212; calls by dose curve)
Summary of the method: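 Read-out: beta-lactamase FRET fluorescence after 2 h room-temperature incubation with LiveBLAzer B/G substrate. Cells were HEK293H carrying a UAS-bla reporter for PPARd, treated at 37 C with DMSO-dissolved compounds.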

[12] = qHTS assay to identify small molecule antagonists of the peroxisome proliferator-activated receptor delta (PPARd) signaling pathway - cell viability counter screen (AID 743213); further: nearly all actives have a fitted effect of over 50% in size
Summary of the method: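 Viability counter-screen, qHTS format: PPARd-bla HEK293H, L165041 300 nM final, 17 h compound exposure at 37 C, CellTiter-Glo luminescence after 30 min RT.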

[13] = molecular target: Bile acid receptor (Homo sapiens) (UniProt Q96RI1); assay: qHTS assay to identify small molecule antagonists of the farnesoid-X-receptor (FXR) signaling pathway (AID 743217; active means well fitted inhibition curve with a large enough effect in the signal ratio in the repeat runs, not every such curve was filed as active; the % refers to the signal ratio)
Summary of the method: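 Read-out: beta-lactamase FRET fluorescence (LiveBLAzer B/G substrate, 2 h, room temperature) in GeneBLAzer FXR-UAS-bla HEK 293T cells. Compounds were co-dosed with 50 uM chenodeoxycholic acid (final) and incubated 16 h at 37 °C.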

[14] = qHTS assay to identify small molecule agonists of the farnesoid-X-receptor (FXR) signaling pathway - cell viability counter screen (AID 743218); further: nearly all actives have a fitted effect of over 45% in size
Summary of the method: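 Luminescence from CellTiter-Glo, read after 30 min at RT, reports viability of GeneBLAzer FXR-UAS-bla HEK 293T cells treated 16 h with compounds in the wells used for the beta-lactamase reporter.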

[15] = qHTS assay to identify small molecule antagonists of the farnesoid-X-receptor (FXR) signaling pathway - cell viability counter screen (AID 743221; active means well fitted cell-killing curve with a large enough effect in the repeat runs, not every such curve was filed as active; further: nearly all actives have a fitted effect of over 50% in size)
Summary of the method: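 FXR-UAS-bla HEK 293T cells were treated with test compounds plus chenodeoxycholic acid (50 uM final) for 16 h at 37 C. Cell viability in the same wells was then read as CellTiter-Glo luminescence after 30 min at room temperature.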

[16] = molecular target: Peroxisome proliferator-activated receptor delta (Homo sapiens) (UniProt Q03181); assay: qHTS assay to identify small molecule antagonists of the peroxisome proliferator-activated receptor delta (PPARd) signaling pathway (AID 743215; active means well fitted inhibition curve with a large enough effect in the signal ratio in the repeat runs, not every such curve was filed as active; the % refers to the signal ratio;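 further: cells stimulated with agonist L165041 at 300 nM final during compound exposure; series mostly up to about 62 µM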)
Summary of the method: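 HEK293H GeneBLAzer PPARd UAS-bla reporter cells; cpd + L165041 300 nM final, 17 h 37 C; LiveBLAzer B/G FRET substrate 2 h RT; fluorescence intensity read-out. Antagonist mode.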

[17] = molecular target: Vitamin D3 receptor (Homo sapiens) (UniProt P11473); assay: qHTS assay to identify small molecule agonists of the vitamin D receptor (VDR) signaling pathway (AID 743222; calls by dose curve)
Summary of the method: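 Beta-lactamase reporter readout (LiveBLAzer B/G FRET, 2 h RT) in VDR-bla cells after 16 h compound treatment at 37C, 5% CO2; cells pre-incubated 4 h before pin transfer of DMSO solutions.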

[18] = molecular target: Vitamin D3 receptor (Homo sapiens) (UniProt P11473); assay: qHTS assay to identify small molecule antagonists of the vitamin D receptor (VDR) signaling pathway (AID 743223; active means well fitted inhibition curve with a large enough effect in the signal ratio in the repeat runs, not every such curve was filed as active; the % refers to the signal ratio)
Summary of the method: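 VDR-bla cells were plated, incubated 4 h at 37C, then given compound and 1alpha,25-dihydroxyvitamin D3 (3 nM final). After 16 h at 37C, LiveBLAzer B/G FRET substrate was added for 2 h at room temperature and fluorescence read.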

[19] = molecular target: Bile acid receptor (Homo sapiens) (UniProt Q96RI1); assay: qHTS assay to identify small molecule agonists of the farnesoid-X-receptor (FXR) signaling pathway (AID 743220; active means well fitted activation curve with a large enough effect in the signal ratio in the repeat runs, not every such curve was filed as active; the % refers to the signal ratio)
Summary of the method: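 FXR-UAS-bla HEK 293T cells carrying a UAS-driven beta-lactamase reporter were plated for 5 h at 37C/5% CO2, then exposed to DMSO-dissolved Tox21 10K compounds for 16 h at 37C. A LiveBLAzer B/G FRET substrate was loaded for 2 h at room temperature before fluorescence reading.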

Measured: Potency

Chain of Peroxisome proliferator-activated receptor gamma (Homo sapiens) (P37231 whole entry, looked up): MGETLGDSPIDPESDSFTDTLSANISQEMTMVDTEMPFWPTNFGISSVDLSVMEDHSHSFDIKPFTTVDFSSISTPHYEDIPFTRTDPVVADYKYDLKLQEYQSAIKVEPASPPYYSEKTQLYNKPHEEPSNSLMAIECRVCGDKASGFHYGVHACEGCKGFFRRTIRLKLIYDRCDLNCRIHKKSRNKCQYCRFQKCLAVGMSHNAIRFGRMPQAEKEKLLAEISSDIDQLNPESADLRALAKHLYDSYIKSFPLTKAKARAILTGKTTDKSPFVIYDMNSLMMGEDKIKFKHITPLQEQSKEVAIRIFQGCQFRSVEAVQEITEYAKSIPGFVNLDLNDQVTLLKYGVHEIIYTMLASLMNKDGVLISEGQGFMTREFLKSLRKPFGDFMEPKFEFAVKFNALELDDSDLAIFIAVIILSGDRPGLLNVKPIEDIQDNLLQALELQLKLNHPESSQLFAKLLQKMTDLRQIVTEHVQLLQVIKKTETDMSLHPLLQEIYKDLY
Chain of Aryl hydrocarbon receptor (Homo sapiens) (P35869 whole entry, looked up): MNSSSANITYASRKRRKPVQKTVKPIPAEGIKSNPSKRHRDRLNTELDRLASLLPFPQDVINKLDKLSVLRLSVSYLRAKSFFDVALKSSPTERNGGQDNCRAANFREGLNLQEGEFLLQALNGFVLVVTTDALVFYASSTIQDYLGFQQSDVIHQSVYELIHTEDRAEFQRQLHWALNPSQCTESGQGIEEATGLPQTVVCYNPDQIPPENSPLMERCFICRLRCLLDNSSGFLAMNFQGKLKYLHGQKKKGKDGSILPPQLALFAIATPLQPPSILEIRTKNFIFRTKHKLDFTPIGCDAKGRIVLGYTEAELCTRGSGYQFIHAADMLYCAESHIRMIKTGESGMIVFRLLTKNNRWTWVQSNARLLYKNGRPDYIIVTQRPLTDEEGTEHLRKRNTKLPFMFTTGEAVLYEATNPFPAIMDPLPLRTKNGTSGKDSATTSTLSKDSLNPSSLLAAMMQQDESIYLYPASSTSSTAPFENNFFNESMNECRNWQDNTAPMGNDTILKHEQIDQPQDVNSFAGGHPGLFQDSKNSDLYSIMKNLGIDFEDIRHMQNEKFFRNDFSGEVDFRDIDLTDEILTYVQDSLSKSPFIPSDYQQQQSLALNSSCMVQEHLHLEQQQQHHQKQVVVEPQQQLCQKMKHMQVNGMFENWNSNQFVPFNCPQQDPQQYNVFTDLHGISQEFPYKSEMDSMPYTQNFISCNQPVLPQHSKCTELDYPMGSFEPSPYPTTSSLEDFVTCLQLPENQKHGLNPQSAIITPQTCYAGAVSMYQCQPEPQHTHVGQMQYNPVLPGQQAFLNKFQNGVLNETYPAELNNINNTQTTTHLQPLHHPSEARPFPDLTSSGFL
Chain of Peroxisome proliferator-activated receptor delta (Homo sapiens) (Q03181 whole entry, looked up): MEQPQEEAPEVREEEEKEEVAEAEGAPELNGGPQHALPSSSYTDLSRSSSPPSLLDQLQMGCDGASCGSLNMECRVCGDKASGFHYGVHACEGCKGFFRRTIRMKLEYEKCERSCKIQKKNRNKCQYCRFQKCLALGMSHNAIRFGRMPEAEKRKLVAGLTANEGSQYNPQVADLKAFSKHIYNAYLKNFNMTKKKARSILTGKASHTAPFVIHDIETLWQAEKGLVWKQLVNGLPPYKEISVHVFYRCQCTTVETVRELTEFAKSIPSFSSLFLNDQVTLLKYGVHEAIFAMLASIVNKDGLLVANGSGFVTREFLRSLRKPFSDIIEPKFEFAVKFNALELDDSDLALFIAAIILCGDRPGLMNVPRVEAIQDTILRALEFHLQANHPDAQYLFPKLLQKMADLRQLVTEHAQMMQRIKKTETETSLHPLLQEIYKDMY
Chain of Bile acid receptor (Homo sapiens) (Q96RI1 whole entry, looked up): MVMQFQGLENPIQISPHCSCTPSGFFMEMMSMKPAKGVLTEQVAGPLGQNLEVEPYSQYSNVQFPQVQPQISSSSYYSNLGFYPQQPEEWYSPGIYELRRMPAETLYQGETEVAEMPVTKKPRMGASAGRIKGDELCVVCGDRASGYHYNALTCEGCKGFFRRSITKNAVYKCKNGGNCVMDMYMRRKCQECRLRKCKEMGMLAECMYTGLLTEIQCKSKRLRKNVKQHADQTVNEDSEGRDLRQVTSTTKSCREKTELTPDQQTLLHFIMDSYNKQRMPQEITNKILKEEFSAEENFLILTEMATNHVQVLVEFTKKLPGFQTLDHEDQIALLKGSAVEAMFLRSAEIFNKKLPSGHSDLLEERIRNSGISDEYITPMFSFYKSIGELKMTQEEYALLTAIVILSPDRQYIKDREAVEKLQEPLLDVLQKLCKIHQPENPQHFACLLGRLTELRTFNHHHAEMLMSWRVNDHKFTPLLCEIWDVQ
Chain of Vitamin D3 receptor (Homo sapiens) (P11473 whole entry, looked up): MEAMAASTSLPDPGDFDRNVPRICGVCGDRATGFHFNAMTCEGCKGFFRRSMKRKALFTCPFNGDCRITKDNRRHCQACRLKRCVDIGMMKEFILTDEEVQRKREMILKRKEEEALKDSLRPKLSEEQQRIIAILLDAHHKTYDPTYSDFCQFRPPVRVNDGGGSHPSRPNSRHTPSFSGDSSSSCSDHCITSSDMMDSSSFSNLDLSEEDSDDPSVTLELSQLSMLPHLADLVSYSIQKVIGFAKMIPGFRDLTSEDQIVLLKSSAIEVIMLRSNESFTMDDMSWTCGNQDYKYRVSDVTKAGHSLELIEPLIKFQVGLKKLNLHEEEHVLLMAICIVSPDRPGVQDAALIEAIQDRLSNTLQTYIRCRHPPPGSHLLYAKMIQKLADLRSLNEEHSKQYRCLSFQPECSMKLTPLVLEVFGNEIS

Cc1cccc(Cl)c1
inactive: [1] | [2] | [3] | [4] | [5] | [6] | [7] | [8] | [9] | [10] | [11] | [12] | [13] | [14] | [15]

CCOC(=O)CC1(C)OCC(C)O1 (stereo not drawn)
inactive: [1] | [2] | [3] | [4] | [5] | [6] | [7] | [8] | [10] | [11] | [12] | [16] | [15]

CCCCCCCCCOC(=O)CCCCC(=O)OCCCCCCC
inactive: [1] | [2] | [3] | [4] | [5] | [7] | [8] | [10] | [11] | [12] | [14] | [15] | [17]

CC(CO)(CO)CO
inactive: [1] | [2] | [3] | [4] | [5] | [6] | [7] | [8] | [10] | [11] | [12] | [14] | [15] | [17] | [18]

CC(=O)CC(=O)OC(C)(C)C
inactive: [1] | [2] | [3] | [4] | [5] | [7] | [8] | [9] | [10] | [11] | [12] | [14] | [15] | [17] | [18]

Cc1ccc(C(=O)O)cc1[N+](=O)[O-]
inactive: [1] | [2] | [3] | [4] | [5] | [6] | [7] | [8] | [9] | [10] | [14] | [15] | [17]

CC(C)[C@H]1CC[C@H](C)C[C@@H]1O
inactive: [1] | [2] | [3] | [4] | [5] | [6] | [7] | [8] | [10] | [12] | [13] | [14] | [15] | [17] | [18]

CCc1occc(=O)c1O
inactive: [1] | [2] | [3] | [4] | [5] | [7] | [8] | [10] | [11] | [13] | [15]

CCCC(=O)Nc1ccc(OCC(O)CNC(C)C)c(C(C)=O)c1 (stereo not drawn)
inactive: [1] | [2] | [3] | [4] | [6] | [7] | [8] | [9] | [10] | [11] | [12] | [16] | [14] | [15] | [17]

C=CCCCCCCCCC(=O)OCCCC
inactive: [1] | [2] | [3] | [4] | [5] | [7] | [8] | [10] | [11] | [12] | [16] | [13] | [14] | [15] | [17] | [18]

Cc1ccc2c(c1)C(=O)c1ccccc1C2=O
inactive: [1] | [3] | [4] | [5] | [7] | [8] | [10] | [11] | [12] | [16] | [15] | [17]
active: [2] 48.4 µM | [6] 54.3 µM

CCCCOCCOC(=O)COc1ccc(Cl)cc1Cl
inactive: [1] | [2] | [3] | [4] | [5] | [6] | [7] | [8] | [9] | [10] | [12] | [15] | [17]

CCC[C@@H]1C[C@@H](C(=O)N[C@@H]([C@H]2O[C@H](SC)[C@H](O)[C@@H](O)[C@H]2O)[C@@H](C)O)N(C)C1
inactive: [1] | [2] | [3] | [4] | [5] | [6] | [7] | [8] | [9] | [10] | [11] | [12] | [14] | [15]

CCCC(=O)OCCC(C)CCC=C(C)C (stereo not drawn)
inactive: [1] | [2] | [3] | [4] | [6] | [7] | [10] | [11] | [12] | [16] | [14] | [15]
active: [8] 49 µM

O=[N+]([O-])c1c(Cl)cc(Cl)cc1Cl
inactive: [1] | [2] | [3] | [4] | [5] | [6] | [7] | [10] | [12] | [16] | [14] | [15] | [17] | [18]

CC1CC(=O)CC(C)(C)C1 (stereo not drawn)
inactive: [1] | [2] | [3] | [4] | [5] | [6] | [7] | [8] | [9] | [10] | [11] | [12] | [15] | [17]

O=C1CCCCO1
inactive: [1] | [2] | [3] | [4] | [5] | [6] | [7] | [9] | [10] | [11] | [12] | [16] | [14] | [15] | [17]

Cc1ccc(C(C)NC(=O)[C@@H](NC(=O)OC(C)C)C(C)C)cc1 (stereo partly drawn)
inactive: [1] | [2] | [3] | [4] | [5] | [6] | [7] | [8] | [9] | [10] | [11] | [12] | [13] | [14] | [19] | [15]

C=C(C)[C@@H]1CC=C(C)C(=O)C1
inactive: [1] | [2] | [3] | [4] | [6] | [7] | [8] | [9] | [10] | [12] | [14] | [15] | [17] | [18]

From PubChem BioAssay (Tox21)
